Screening results deposited in PubChem by National Center for Advancing Translational Sciences (NCATS).
A selection: hits, their analogues and other compounds. The true share with any hit is near 19%.
TDP1 cell CPT = growth inhibition of DT40 Tdp1-/-;hTDP1 cells with camptothecin (screen for TDP1 inhibitors) | chicken DT40 Tdp1-/-;hTDP1 cells + 20 nM CPT, ATP luminescence, 48 h | Potency, µM (series often up to 46.2 µM), for inactives: at the top dose activity change, negative = growth inhibition, usual class: inhibitors | AID 686979 | 420,000 compounds, 12% hits; further: potency means the concentration at half of the fitted maximal effect; on the % scale 0 is the no-effect control and ±100 the full control effect; nearly all actives have a fitted effect of over 55% in size
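Chicken DT40 Tdp1-/- cells complemented with human TDP1, 400 cells/well, exposed to compounds plus 20 nM camptothecin for at least 48 h at 37 C; viability read as ATP content by CellTiter-Glo luminescence.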
TDP1 cell noCPT = qHTS for Inhibitors of human tyrosyl-DNA phosphodiesterase 1 (TDP1): qHTS in cells in absence of CPT. DT40 Tdp1-/- hTDP1 cells, no CPT, ATP luminescence, 48 h. Potency, µM (series often up to 46.2 µM), for inactives: at the top dose activity change, negative = growth inhibition, most hits filed as inhibitors. 420,000 compounds, 15% hits. AID 686978, 2013; further: potency means the concentration at half of the fitted maximal effect; on the % scale 0 is the no-effect control and ±100 the full control effect; nearly all actives have a fitted effect of over 55% in size
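Seeded 400 DT40-hTDP1 cells/well (vehicle DMSO, no 20 nM CPT); pinned compounds; ≥48 hr at 37 °C; CellTiter-Glo luminescence as viability measure.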
TGFb inhibitor = blocks TGF-b signaling; 410,000 compounds, 1.2% hits; Potency, µM (titrated, usually from 46.1 µM), for inactives: at the highest dose activity, negative = inhibition, hits mostly inhibitors; AID 588855; HepG2 CAGA-GFP TGF-b/SMAD3 reporter, GFP fluorescence, 18 h; TGF-beta stimulated, 500 pg/mL final; further: potency means the concentration at half of the fitted maximal effect; on the % scale 0 is the no-effect control and ±100 the full control effect; nearly all actives have a fitted effect of over 65% in size
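GFP signal (ex488/em500-530) from TGF-beta-stimulated HEPG2 CAGA-GFP cells, 500 pg/mL final, 18 h at 37 degrees C in DMEM plus 1% FBS, normalized to unstimulated and DMSO-stimulated controls.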
IL-1B inflam inh = inflammasome signaling inhibition, IL-1 beta readout; THP-1 LPS/ATP IL-1B secretion, AlphaLISA, 16 h; stronger effect = lower value; 360,000 compounds, 4.7% hits; activity change, % at 57.5 µM; AID 743279; in the data active means activity change below about -50%; inconclusive means mostly about -30% to -49%; further: on the % scale 0 is the no-effect control and ±100 the full control effect
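Secreted IL-1B measured by AlphaLISA bead assay after 16 h compound exposure of THP-1 cells; compounds (final up to 57.5 uM) added 1 h before LPS (250 ng/mL) and ATP (1.25 mM) stimulation; lower signal means less secretion.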
TDP1 block = inhibitors of human tyrosyl-DNA phosphodiesterase TDP1. recombinant TDP1, AlphaScreen DNA substrate cleavage. AID 485290. Q9NUW8. 350,000 compounds, 0.28% hits. Potency, µM (series often up to 130 µM), for the others: top-dose activity change, negative = inhibition, most hits filed as inhibitors; further: potency means the concentration at half of the fitted maximal effect; on the % scale 0 is the no-effect control and ±100 the full control effect; nearly all actives have a fitted effect of over 40% in size
Target sequence (Q9NUW8 whole entry, looked up): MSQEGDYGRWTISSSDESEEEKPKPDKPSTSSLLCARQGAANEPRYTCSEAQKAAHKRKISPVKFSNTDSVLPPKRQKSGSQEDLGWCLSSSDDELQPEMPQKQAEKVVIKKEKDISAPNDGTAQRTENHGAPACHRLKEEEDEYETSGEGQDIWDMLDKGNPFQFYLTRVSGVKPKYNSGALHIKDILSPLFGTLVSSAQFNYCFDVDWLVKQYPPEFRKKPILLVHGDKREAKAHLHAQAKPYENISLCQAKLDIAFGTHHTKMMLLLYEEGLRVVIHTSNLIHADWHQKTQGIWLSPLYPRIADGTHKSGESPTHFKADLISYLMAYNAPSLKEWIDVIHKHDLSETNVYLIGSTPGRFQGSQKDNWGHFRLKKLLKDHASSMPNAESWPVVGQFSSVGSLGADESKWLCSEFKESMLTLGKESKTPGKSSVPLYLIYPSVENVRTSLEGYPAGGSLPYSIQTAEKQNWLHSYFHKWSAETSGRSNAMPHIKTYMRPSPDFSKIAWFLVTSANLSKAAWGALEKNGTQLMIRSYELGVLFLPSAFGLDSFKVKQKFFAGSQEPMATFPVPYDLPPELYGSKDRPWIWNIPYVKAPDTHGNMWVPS
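Enzyme-compound mixtures sat 15 min at room temperature, followed by a 5 min reaction with 15 nM final substrate and 10 min with AlphaScreen beads. Recombinant human Tdp1 was used at 1 nM final.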
HepG2 viability = HepG2 cytotoxicity, counter-screen for TGF-b inhibitors; HepG2 CAGA-GFP viability, ATP luminescence, 18 h; Potency, µM (highest dose often 46.1 µM), for inactives: at the highest dose activity change, negative = cytotoxicity, actives largely listed as cytotoxic; 410,000 compounds, 0.76% hits; further: potency means the concentration at half of the fitted maximal effect
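CellTiter-Glo luminescence gave cytotoxicity after 18 hours at 37 degrees C. The cells were HepG2 CAGA-GFP in 1% FBS DMEM, stimulated with 500 pg/mL TGF-beta after compound addition. %Activity was normalised to no-cell wells (complete cell-killing) and DMSO (no toxicity), and curves were fitted and classified.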
An asterisk follows results filed as active; ? = inconclusive; . = no result shown; [ ] = remark or other dose. Unless noted, the call rests on the fitted dose curve; in most records, active means well fitted curve in the direction sought with a large enough effect; inconclusive means small, poorly fitted or top-dose-only effect, or another doubt; inactive means no such curve, though single readings can be large; an effect the other way counts as inactive or inconclusive.

SMILES	TDP1 cell CPT	TDP1 cell noCPT	TGFb inhibitor	IL-1B inflam inh	TDP1 block	HepG2 viability
Cc1nc(-c2cccc(NC(=O)c3cccs3)c2)cs1	-23%	?	1%	11	-6%[56.1 µM]	-10%
Cc1cccc2c(C(O)c3cn(C)c4ccccc34)c[nH]c12 (configuration not stated)	11µM*	16µM*	?	.	.	-35%
Cc1cccc(OCC(=O)Nc2nc(-c3ccncc3)cs2)c1	-28%	?	0%	47	-2%	-14%
CCCCCCCCCC(=O)N/N=C(\C)c1cccnc1	?	?	-4%	2	-2%	-45%
O=C(Nc1ncc(S(=O)(=O)c2ccc([N+](=O)[O-])cc2)s1)c1cccc2ccccc12	15µM*	21µM*	?	29	6%	-1%
COc1ccc(C)cc1-n1c(SCC(=O)NCc2ccco2)nc2c([nH]c3ccccc32)c1=O	?	?	0%	.	4%	-14%
COc1ccc(CCNC(=O)CCCn2c(=S)[nH]c3cc4c(cc3c2=O)OCO4)cc1OC	-2%	12%	3%	-13	.	-1%
Cc1cc(/C=C(\C#N)C(=O)N2CCCCC2)cc(C)c1O	18µM*	26µM*	2%	-5	.	-5%
O=C(Nc1cccc(-c2csc(Nc3ccc(Cl)cc3)n2)c1)c1ccccc1	8.2µM*	16µM*	?	-59*	4%	-17%
CCn1nc(C)c2c(-c3ccccc3)cc(=O)n(C(C)C(=O)NCCc3ccc(OC)c(OC)c3)c21 (configuration not stated)	?	?	-33%	.	8%	-16%
CN(N)c1nc(C(F)(F)F)nc2ccccc12	-6%	-25%	16%	-5	-4%	7%
NNC(=O)C1=NOC2COC3(CCN(c4ncccn4)CC3)OCC12 (configuration not stated)	-14%	?	23%	-6	6%	-3%
COc1cccc(NC(=S)N2CCC(Cc3ccccc3)CC2)c1	21µM*	?	?	-23	3%	-6%
CCOC(=O)N1CCN(C(=O)C(NC(=O)c2ccc(C(C)(C)C)cc2)C(C)C)CC1 (configuration not stated)	8.2µM*	2.3µM*	-2%	0	1%	0%
CC(C)CC(=O)Nc1cc2c3c(c1)C(C)C(=O)N3CCC2 (configuration not stated)	30%	?	-1%	28	2%	-15%
COc1ccc(OC)c(NC(=O)c2cc(=O)c3c(C)cc(C)cc3o2)c1	-6%	?	2%	.	-7%	1%
CCC/C(O)=C1\C(=O)CC(C)(C)CC1=Nc1cccc([N+](=O)[O-])c1	?	?	-3%	-6	.	0%
CCn1c2ccccc2c2cc(CN3CCN(Cc4ccc(OC)c(OC)c4)CC3)ccc21	18µM*	23µM*	?	.	-10%[12.3 µM]	-63%
CC(C)OC(=O)c1cccnc1SCC(=O)N(C)c1ccccc1	-4%	-9%	-9%	-7	2%	-10%
CC1CN(C(=O)c2cc(S(=O)(=O)N3CCCC3)ccc2Cl)CC(C)O1 (configuration not stated)	-19%	?	-2%	45	2%	7%
CCOC(=O)C1CCN(C(=O)C2(NC(=O)Nc3ccc(F)cc3F)CCCCC2)CC1	5%	-9%	?	-128*	1%	3%
CCCC(=O)N(CCN1CCOCC1)c1nc2c(C)cccc2s1	-27%	10%	4%	-51*	5%	-9%
COc1cc(Nc2nc3c(S(=O)(=O)c4ccc(C)c(C)c4)nnn3c3ccsc23)cc(OC)c1	9.2µM*	13µM*	-6%	.	0%	-4%
N#Cc1cc([N+](=O)[O-])ccc1NC(=O)COC(=O)CC1CCCC1	-25%	-11%	-6%	0	.	3%
Cn1ncc2c(N3CCN(c4cccc(Cl)c4)CC3)ncnc21	?	5.8µM*	1%	.	0%	-5%
SMILES	TDP1 cell CPT	TDP1 cell noCPT	TGFb inhibitor	IL-1B inflam inh	TDP1 block	HepG2 viability
O=C(/C=C\c1ccco1)Nc1nc(-c2ccc3ccccc3c2)cs1	?	?	-7%	-72*	0%	-10%
CCCc1c(C)nc(N2CCN(c3ccccc3OC)CC2)[nH]c1=O	?	?	-21%	7	.	-38%
CCCN(CCC)C(=O)CSc1nc2ccccc2c(=O)n1Cc1ccco1	18µM*	21µM*	.	.	3%	-2%
CN(C(=O)CN1CCN(c2cc(-c3ccc(-c4ccccc4)cc3)ncn2)CC1)c1ccccc1	23µM*	?	?	-15	.	-24%
Cc1ccc2[nH]c(CSc3nnc(C)s3)cc(=O)c2c1	-2%	-19%	-8%	.	5%	4%
O=C(c1cccc(S(=O)(=O)N2CCc3ccccc3C2)c1)N1CCN(c2ccc(O)cc2)CC1	15µM*	12µM*	-24%	-11	-1%	-33%
Nc1nonc1-c1nc2ccccc2n1CC(=O)Nc1ccccc1	6.5µM*	?	31%	-11	.	40%
Cc1ccc([N+](=O)[O-])c(C(=O)N/N=C/c2cccnc2)c1	3%	-11%	-20%	-9	3%	13%
COc1cc(C(=O)N(Cc2ccccc2)c2cccc(C)c2)ccc1OC(F)F	?	?	?	-8	-6%	0%
CC(=O)Nc1ccc(NC(=O)CC2Nc3cccc4cccc(c34)NC2=O)cc1 (configuration not stated)	-15%	?	0%	0	0%	-4%
O=C1C2CC=CCC2C(=O)N1c1nccs1 (configuration not stated)	2%	-1%	-5%	10	.	-9%
COc1ccc(S(=O)(=O)N(CC(=O)NCc2ccncc2)Cc2ccccc2)cc1	?	12µM*	10%	11	.	9%
CCN1CCN(CCCNC(=O)CCC(=O)N2CC(C)Oc3ccc(C)cc32)CC1 (configuration not stated)	2%	4%	-2%	-19	.	2%
Cc1ccc(N2CCN(C(=O)C3CCN(c4ncnc5c4nc4n5CCCCC4)CC3)CC2)c(C)c1	21µM*	?	-16%	.	0%	-7%
